Consider 12 compounds from PubChem BioAssay (NCATS).

Values joined by “and” are separate entries in the source; they are usually repeats but may differ in a detail not shown here. Equal values may be shown once. Results filed as inconclusive are left out. Active and inactive are the calls of the source. Unless noted, the call rests on the fitted dose curve.

For experiment [1], the target named is Bile acid receptor (Homo sapiens) (UniProt Q96RI1). Put plainly: qHTS assay for small molecule agonists of farnesoid X receptor signaling (AID 588527).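 Further: series mostly up to about 77 µM; 0% = vehicle basal and 100% = reference agonist.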 To be noted: HEK293T FXR-UAS-bla, beta-lactamase ratio, 16 h; activation: stronger effect = higher value. In short, it runs like this: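 Read-out: beta-lactamase reporter fluorescence with CCF4 substrate in GeneBLAzer FXR-UAS-bla HEK293T cells, after 16 h compound exposure at 37 C. Response scaled between DMSO basal (0%) and chenodeoxycholic acid at 100 uM (100%).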
Bile acid receptor (Homo sapiens), sequence (Q96RI1 whole entry, looked up): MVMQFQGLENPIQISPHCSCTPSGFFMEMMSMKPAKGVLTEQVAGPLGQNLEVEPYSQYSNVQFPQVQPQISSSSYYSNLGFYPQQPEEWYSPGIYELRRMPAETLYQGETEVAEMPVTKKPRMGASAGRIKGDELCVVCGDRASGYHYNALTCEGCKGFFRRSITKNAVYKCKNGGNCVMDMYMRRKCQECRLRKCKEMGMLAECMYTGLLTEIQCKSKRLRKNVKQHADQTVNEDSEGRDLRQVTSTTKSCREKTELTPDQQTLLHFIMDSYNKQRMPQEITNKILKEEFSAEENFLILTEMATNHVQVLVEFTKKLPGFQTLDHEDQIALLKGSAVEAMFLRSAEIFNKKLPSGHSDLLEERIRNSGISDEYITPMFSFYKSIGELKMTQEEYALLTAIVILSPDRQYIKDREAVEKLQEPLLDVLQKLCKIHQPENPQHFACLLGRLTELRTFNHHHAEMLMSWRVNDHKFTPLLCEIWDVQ
A general note: Quantitative high-throughput screening tests each substance at several concentrations.

In experiment [2] the target is Peroxisome proliferator-activated receptor delta (Homo sapiens) (UniProt Q03181). Put plainly: qHTS assay for small molecule agonists of peroxisome proliferator-activated receptor delta signaling (AID 588534).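 Further: 0% = DMSO basal wells and 100% = positive control agonist at 10 µM.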 Summed up:
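Titration series tested in agonist mode on beta-lactamase reporter cells; 18 hrs at 37 C after a 5 hr pre-incubation. Readout: CCF4 fluorescence, 2 hrs RT. Hill equation gives EC50 and maximal response.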

Experiment [3] deals with Glucocorticoid receptor (Homo sapiens) (UniProt P04150). Put plainly: qHTS assay for small molecule agonists of glucocorticoid receptor signaling (AID 588532; active means well fitted curve in the direction sought with a large enough effect in the signal ratio, with a control signal flat; the % refers to the signal ratio;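 further: 100% = dexamethasone at 0.1 µM and 0% = DMSO only wells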). The conditions noted are these: HeLa MMTV-bla, beta-lactamase ratio, agonist, 18 h; activation: stronger effect = higher value, percent of dexamethasone control, DMSO zero. Summed up:
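Using MMTV-bla HeLa cells in medium with 1% stripped FBS and 25 mM HEPES, compounds were titrated and incubated overnight-length (18 h). Beta-lactamase cleavage of CCF4 was quantified by dual-emission fluorescence.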

In experiment [4] the target is Thyroid hormone receptor beta (Homo sapiens) (UniProt P10828). Nature of the experiment: qHTS assay for small molecule agonists of thyroid hormone receptor beta signaling (AID 588545).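 Further: 0% = DMSO only and 100% = 10 nM T3.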 Summed up:
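Beta-lactamase reporter activity under TR response element control is measured in HEK 293 cells after 18 hrs compound exposure. Signal is ratiometric CCF4 fluorescence, 460/530 nm.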

The nature of experiment [5]: qHTS assay for small molecule antagonists of retinoid X receptor alpha signaling (AID 588546; active means well fitted inhibition curve with a large enough effect in the signal ratio, with a control signal flat, not every such curve was filed as active; the % refers to the signal ratio; further: potency means the concentration at half of the fitted maximal effect;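 on max response: cells stimulated with 9-cis-retinoic acid as agonist; on the % scale 0 is the no-effect control and ±100 the full control effect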). The conditions noted are these: HEK293T RXRa-UAS-bla, beta-lactamase ratio, antagonist mode; measured here: W530 green channel, cytotoxicity proxy. In short, it runs like this:
(§1)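 Beta-lactamase reporter inhibition, read as CCF4 fluorescence ratio (ex 405, em 460/530 nm) after 2 h at RT. HEK293T UAS-bla cells, 2500/well, were stimulated with 9-cis-RA at 500 or 100 nM final alongside test compound for 18 h at 37 C.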

For experiment [6], the target named is Retinoic acid receptor RXR-alpha (Homo sapiens) (UniProt P19793). The description is as above. To be noted: HEK293T RXRa-UAS-bla, beta-lactamase ratio, antagonist mode. In short, it runs like this:
as §1

Experiment [7] can be described thus: qHTS assay for small molecule agonists of the antioxidant response element (ARE) signaling pathway (AID 651741; active means well fitted activation curve with a large enough effect in the signal ratio; the % refers to the signal ratio; further: potency means the concentration at half of the fitted maximal effect). Summed up: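 Agonist activity is measured as ARE-driven beta-lactamase expression in a stable HepG2 reporter line, using 16 h compound treatment at 37 C and a FRET substrate fluorescence readout after 2 h.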
In experiment [8] the target is Peroxisome proliferator-activated receptor alpha (Homo sapiens) (UniProt Q07869). Nature of the experiment: qHTS assay for small molecule agonists of the peroxisome proliferator-activated receptor alpha (PPARalpha) signaling pathway (AID 651778; active means well fitted curve in the direction sought with a large enough effect; an effect the other way counts as inactive or inconclusive; further: % of control where 0% means no effect). To be noted: PathHunter PPARalpha complementation, chemiluminescence, 6 h; max response: stronger effect = higher value. Summed up: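 Chemiluminescence from complemented enzyme reported PPARalpha activation in cells after 6 hr of compound treatment at 37 C. The detection reagent was incubated for 60 min at room temperature, and compounds were scored as agonists.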
Peroxisome proliferator-activated receptor alpha (Homo sapiens), sequence (Q07869 whole entry, looked up): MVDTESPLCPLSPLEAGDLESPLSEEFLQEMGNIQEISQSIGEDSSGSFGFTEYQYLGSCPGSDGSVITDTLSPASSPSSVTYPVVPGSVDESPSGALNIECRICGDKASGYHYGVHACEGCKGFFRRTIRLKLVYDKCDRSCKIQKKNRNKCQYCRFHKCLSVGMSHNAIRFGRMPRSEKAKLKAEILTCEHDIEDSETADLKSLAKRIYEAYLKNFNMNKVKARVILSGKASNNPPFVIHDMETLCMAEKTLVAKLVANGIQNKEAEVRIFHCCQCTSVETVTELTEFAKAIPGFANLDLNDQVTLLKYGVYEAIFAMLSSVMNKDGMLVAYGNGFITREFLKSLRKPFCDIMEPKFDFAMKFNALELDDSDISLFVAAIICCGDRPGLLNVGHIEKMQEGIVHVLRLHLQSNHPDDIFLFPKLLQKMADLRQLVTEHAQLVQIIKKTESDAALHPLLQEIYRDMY

Experiment [9] in a line: qHTS assay for small molecule agonists of the antioxidant response element (ARE) signaling pathway measured by Nrf2-dependant transcriptional activity (AID 720636; active means well fitted curve in the direction sought with a large enough effect in the repeat runs; an effect the other way counts as inactive or inconclusive; further: potency means the concentration at half of the fitted maximal effect;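 on activation: HepG2 cells with an ARE-driven luciferase reporter; % of control where 0% means no effect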). Summed up:
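HepG2 ARE-luc reporter line, 1% dialyzed FBS; 6 hr attachment at 37 C, compound pinned in, 16 hr at 37 C/5% CO2; ONE-Glo, 30 min RT, luminescence read.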

A short description of experiment [10]: qHTS assay for small molecule agonists of the antioxidant response element (ARE) signaling pathway measured by Nrf2-dependant transcriptional activity - cell viability counter screen (AID 720653; active means well fitted curve in the direction sought with a large enough effect in the repeat runs; an effect the other way counts as inactive or inconclusive; further: potency means the concentration at half of the fitted maximal effect; on max response: on the % scale 0 is the no-effect control and ±100 the full control effect). The conditions noted are these: ARE-bla HepG2 viability, CellTiter-Glo ATP luminescence, 16 h; max response: stronger effect = lower value. In short, it runs like this:
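Cytotoxicity counter screen: intracellular ATP quantified by CellTiter-Glo luminescence in the same ARE-bla HepG2 plates, after 16 h compound exposure and a 2 h beta-lactamase substrate step.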

The nature of experiment [11]: qHTS assay for cell viability of the p53RE-bla HCT-116 cell line (AID 743292; active means well fitted curve in the direction sought with a large enough effect; an effect the other way counts as inactive or inconclusive; further: nearly all actives have a fitted effect of over 55% in size; further: potency means the concentration at half of the fitted maximal effect). In short, it runs like this: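 Luminescent ATP quantitation (CellTiter-Glo) served as the viability read-out; reagent was added after 16 h compound exposure at 37 C and read after 30 min at room temperature. Cells: p53RE-bla HCT-116, 4,000 per well.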
Experiment [12] addresses Vitamin D3 receptor (Homo sapiens) (UniProt P11473). Nature of the experiment: qHTS assay for small molecule antagonists of vitamin D receptor signaling (AID 588541). Further: potency means the concentration at half of the fitted maximal effect. In short, it runs like this: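 Antagonist-mode beta-lactamase reporter assay: HEK293T VDR-UAS-bla cells were exposed to titrated compound alongside 1-alpha,25-dihydroxyvitamin D3 at 3 nM final for 16 h. Values were normalized to the 50 nM agonist control and DMSO basal, with IC50 and efficacy from Hill equation fits.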

Experiment [13] can be described thus: qHTS assay for environmental chemicals that activate the Aryl hydrocarbon Receptor (AhR) signaling pathway (AID 651777; active means well fitted curve in the direction sought with a large enough effect; an effect the other way counts as inactive or inconclusive; further: % of control where 0% means no effect; nearly all actives have a fitted effect of over 15% in size). The conditions noted are these: 1A2-DRE human hepatoma cells, luciferase, 24 h; activation: stronger effect = higher value. In short, it runs like this:
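Luminescence read-out: One-Glo added for 30 min at RT after 24 hr compound treatment (37 C, 5% CO2) of human hepatoma cells expressing a DRE/CYP1A2 promoter–luciferase reporter; increased signal indicates AhR activation.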

In experiment [14] the target is Vitamin D3 receptor (Homo sapiens) (UniProt P11473). Put plainly: qHTS assay for small molecule agonists of vitamin D receptor signaling (AID 588543).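 Further: 0% = DMSO basal and 100% = reference agonist control.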 Summed up:
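VDR-UAS-bla HEK293T cells, 2000/well, 2% charcoal-stripped FBS; compound titration 16 h at 37 C; CCF4 beta-lactamase ratio read. Normalized to 50 nM 1-alpha,25-dihydroxyvitamin D3 (100%) and DMSO; Hill fit gives EC50, efficacy.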

For experiment [15], the target named is Thyroid hormone receptor beta (Homo sapiens) (UniProt P10828). Nature of the experiment: qHTS assay for small molecule antagonists of thyroid hormone receptor beta signaling (AID 588547; active means well fitted inhibition curve with a large enough effect in the signal ratio, with a control signal flat, not every such curve was filed as active; the % refers to the signal ratio;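 further: cells stimulated with 0.4 nM T3 agonist during compound exposure; series mostly up to about 77 µM; on the % scale 0 is the no-effect control and ±100 the full control effect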). To be noted: TR-UAS-bla HEK293, beta-lactamase ratio, antagonist mode, 18 h. In short, it runs like this: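 Inhibition of T3-driven (0.4nM final) beta-lactamase reporter activity was measured over 0.59 nM to 92 uM compound after 18 h at 37 C. The cells were GripTite HEK293 TR-UAS-bla in charcoal/dextran-stripped serum, with CCF4 ratio read-out and IC50 from Hill fits.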
Thyroid hormone receptor beta (Homo sapiens), sequence (P10828 whole entry, looked up): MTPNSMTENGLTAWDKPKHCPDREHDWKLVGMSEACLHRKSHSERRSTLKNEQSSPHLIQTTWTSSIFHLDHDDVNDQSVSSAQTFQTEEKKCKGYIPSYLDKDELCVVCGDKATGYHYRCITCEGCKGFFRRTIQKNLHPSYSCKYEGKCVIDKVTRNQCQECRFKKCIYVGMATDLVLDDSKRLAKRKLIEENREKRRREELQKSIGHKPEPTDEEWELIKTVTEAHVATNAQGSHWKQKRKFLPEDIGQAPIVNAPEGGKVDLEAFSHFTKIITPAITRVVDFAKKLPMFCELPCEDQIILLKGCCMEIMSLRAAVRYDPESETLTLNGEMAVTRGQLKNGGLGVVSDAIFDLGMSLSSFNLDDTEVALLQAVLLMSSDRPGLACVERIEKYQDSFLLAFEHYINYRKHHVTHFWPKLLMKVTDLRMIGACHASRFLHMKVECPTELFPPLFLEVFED

Experiment [16] can be described thus: qHTS assay for small molecule activators of the p53 signaling pathway (AID 651743; active means well fitted activation curve with a large enough effect in the signal ratio, not every such curve was filed as active; the % refers to the signal ratio; further: potency means the concentration at half of the fitted maximal effect; on activation: series mostly up to about 92 µM; % of control where 0% means no effect). The conditions noted are these: HCT-116 p53RE-bla, beta-lactamase FRET ratio, 16 h; activation: stronger effect = higher value. In short, it runs like this:
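A beta-lactamase reporter under p53 response element control, stably carried by HCT-116 cells, reported pathway activation. Test compounds were applied for 16 hours at 37 C, and fluorescence was measured 2 hours after adding the B/G FRET substrate.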

Experiment [17] can be described thus: qHTS assay for small molecule activators of the nuclear factor-kappa B (NF-kB) signaling pathway (AID 651749; active means well fitted activation curve with a large enough effect in the signal ratio; the % refers to the signal ratio; further: series mostly up to about 77 µM; % of control where 0% means no effect). The conditions noted are these: NF-kB-bla ME-180 cells, beta-lactamase FRET ratio, 16 h; activation: stronger effect = higher value. In short, it runs like this: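 FRET-based beta-lactamase detection in ME-180 cells reports NF-kB response-element-driven transcription following overnight (16 hr) compound treatment.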

Experiment [18] in a line: qHTS assay for cell viability of HEK293 cells (AID 743288; active means well fitted curve in the direction sought with a large enough effect; an effect the other way counts as inactive or inconclusive; further: on the % scale 0 is the no-effect control and ±100 the full control effect; nearly all actives have a fitted effect of over 50% in size). To be noted: ATP luminescence (CellTiter-Glo), 18 h; max response: stronger effect = lower value. In short, it runs like this:
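Steps: plate 2,000 parental HEK293 cells per well; incubate ≥5 h, 37 C; add compounds in DMSO; incubate 18 h, 37 C; add CellTiter-Glo; wait 30 min at room temperature; read luminescence.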

The target of experiment [19] is Nuclear receptor subfamily 1 group I member 2 (Rattus norvegicus) (UniProt Q9R1A7). Put plainly: qHTS assay for small molecule activators of the rat pregnane X receptor (rPXR) signaling pathway (AID 651751; call rule not given here; further: 0% is about no effect). To be noted: rPXR reporter cells, luciferase (One-Glo), 24 h.
Nuclear receptor subfamily 1 group I member 2 (Rattus norvegicus), sequence (Q9R1A7 whole entry, looked up): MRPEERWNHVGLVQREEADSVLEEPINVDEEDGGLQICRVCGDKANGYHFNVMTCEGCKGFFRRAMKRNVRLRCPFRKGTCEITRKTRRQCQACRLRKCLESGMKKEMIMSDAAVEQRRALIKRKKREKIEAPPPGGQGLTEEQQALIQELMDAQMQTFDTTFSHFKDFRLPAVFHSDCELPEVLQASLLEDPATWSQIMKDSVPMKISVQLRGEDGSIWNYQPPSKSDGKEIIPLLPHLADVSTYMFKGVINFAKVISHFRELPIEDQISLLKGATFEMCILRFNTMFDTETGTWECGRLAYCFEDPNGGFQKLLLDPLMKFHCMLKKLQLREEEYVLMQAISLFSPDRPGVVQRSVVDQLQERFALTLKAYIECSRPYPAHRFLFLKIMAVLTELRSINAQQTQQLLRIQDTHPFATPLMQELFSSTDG

Vitamin D3 receptor (Homo sapiens), sequence (P11473 whole entry, looked up): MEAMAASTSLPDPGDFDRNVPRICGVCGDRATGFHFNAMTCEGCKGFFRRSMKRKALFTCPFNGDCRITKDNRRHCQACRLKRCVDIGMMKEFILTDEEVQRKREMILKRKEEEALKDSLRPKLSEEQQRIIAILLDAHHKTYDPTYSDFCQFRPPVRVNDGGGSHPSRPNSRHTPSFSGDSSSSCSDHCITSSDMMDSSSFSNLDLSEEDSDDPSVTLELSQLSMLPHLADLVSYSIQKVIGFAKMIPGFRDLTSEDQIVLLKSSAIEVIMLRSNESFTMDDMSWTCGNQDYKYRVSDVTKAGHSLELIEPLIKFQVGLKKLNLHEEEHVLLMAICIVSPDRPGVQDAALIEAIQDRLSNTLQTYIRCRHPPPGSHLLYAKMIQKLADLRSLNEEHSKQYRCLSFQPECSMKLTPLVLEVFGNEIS
Glucocorticoid receptor (Homo sapiens), sequence (P04150 whole entry, looked up): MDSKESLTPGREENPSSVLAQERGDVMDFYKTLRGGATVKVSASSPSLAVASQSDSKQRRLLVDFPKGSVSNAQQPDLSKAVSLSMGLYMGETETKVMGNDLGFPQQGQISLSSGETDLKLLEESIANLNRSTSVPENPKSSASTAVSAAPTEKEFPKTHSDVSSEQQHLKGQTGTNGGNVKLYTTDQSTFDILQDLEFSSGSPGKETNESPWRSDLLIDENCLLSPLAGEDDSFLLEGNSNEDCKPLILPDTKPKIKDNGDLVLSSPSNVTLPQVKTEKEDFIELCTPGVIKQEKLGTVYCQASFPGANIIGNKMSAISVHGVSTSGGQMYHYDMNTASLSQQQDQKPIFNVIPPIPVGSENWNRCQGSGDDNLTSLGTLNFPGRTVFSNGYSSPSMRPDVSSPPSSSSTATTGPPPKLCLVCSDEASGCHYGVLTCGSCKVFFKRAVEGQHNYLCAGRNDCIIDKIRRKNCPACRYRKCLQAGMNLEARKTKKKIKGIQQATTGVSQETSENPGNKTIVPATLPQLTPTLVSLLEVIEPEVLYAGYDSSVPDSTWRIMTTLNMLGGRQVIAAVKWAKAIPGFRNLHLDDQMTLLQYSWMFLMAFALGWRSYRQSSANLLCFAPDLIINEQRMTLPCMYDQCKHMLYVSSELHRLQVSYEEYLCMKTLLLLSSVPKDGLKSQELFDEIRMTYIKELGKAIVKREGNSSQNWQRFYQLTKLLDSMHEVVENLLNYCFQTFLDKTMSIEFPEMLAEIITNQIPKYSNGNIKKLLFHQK
Peroxisome proliferator-activated receptor delta (Homo sapiens), sequence (Q03181 whole entry, looked up): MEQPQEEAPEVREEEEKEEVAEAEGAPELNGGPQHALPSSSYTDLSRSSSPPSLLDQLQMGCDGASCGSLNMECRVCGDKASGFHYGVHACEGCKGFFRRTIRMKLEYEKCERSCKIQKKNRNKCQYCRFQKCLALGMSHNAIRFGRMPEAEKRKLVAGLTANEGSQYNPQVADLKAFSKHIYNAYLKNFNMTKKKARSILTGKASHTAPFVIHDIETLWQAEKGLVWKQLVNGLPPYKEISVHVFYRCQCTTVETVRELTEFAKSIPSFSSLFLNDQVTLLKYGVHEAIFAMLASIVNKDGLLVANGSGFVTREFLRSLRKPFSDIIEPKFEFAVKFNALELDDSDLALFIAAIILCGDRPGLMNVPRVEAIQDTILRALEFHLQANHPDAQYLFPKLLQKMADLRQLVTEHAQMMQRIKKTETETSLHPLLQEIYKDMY
Retinoic acid receptor RXR-alpha (Homo sapiens), sequence (P19793 whole entry, looked up): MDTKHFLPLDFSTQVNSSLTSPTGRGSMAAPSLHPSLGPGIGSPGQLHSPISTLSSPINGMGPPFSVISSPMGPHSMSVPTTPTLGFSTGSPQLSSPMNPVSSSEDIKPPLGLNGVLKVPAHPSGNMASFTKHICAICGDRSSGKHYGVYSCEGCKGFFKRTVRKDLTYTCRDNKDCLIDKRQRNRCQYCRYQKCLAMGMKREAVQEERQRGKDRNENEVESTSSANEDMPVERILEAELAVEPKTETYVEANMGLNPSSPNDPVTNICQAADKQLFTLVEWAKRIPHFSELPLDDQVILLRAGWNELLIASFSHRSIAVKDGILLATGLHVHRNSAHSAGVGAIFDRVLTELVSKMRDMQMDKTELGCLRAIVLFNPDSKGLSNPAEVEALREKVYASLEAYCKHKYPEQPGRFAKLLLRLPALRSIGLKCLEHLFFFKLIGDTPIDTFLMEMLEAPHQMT

For `CCOCCOCC`, in [1], the activation was -1.11% (inactive). Moreover, the compound was called inactive in [2].
Regarding `Cc1ccc(S(N)(=O)=O)cc1`, the activation in experiment [1] was 0.771% (inactive) and -1.64% (inactive). In [2], the outcome was inactive.
On to `CC(=O)OC(C)C`, for which the activation in [1] is -1.76% (inactive). The call in [2] was inactive.
Turning to `Fc1ccc(Oc2ccnc3cc(Cl)cc(Cl)c23)cc1`, the activation in experiment [1] was -3.06% (inactive); in experiment [3], -6.4% (inactive). Besides, the Potency entry in [4] and in experiment [11] was “inactive” throughout. In addition, the figures for the max response in [5], in experiment [8] and in experiment [10] were 20.3%, 3.62% (inactive) and -31.6% (inactive), respectively. Also, the Potency is 39.8 µM (active) in [6], 21.7 µM (active) in [7] and 34.4 µM (active) in experiment [9].
Turning to `CCC[CH2][Sn]([CH2]CCC)([CH2]CCC)[O][Sn]([CH2]CCC)([CH2]CCC)[CH2]CCC`, the results for the activation in [1], in experiment [3] and in [13] were 0.0431% (inactive), 3.22% (inactive) and 0.111% (inactive), respectively. Further, the Potency in experiment [12] is 22.4 µM (active); in [7] it was 27.3 µM (active); in experiment [10] it was 22.4 µM (active); in experiment [11], 22.4 µM (active). For the same compound, the max response in experiment [8] was 5.55% (inactive).
Regarding `C[Si](C)(C)Cl`, in [1], the activation is 1.08% (inactive).
As for `Oc1c(Cl)ccc(Cl)c1Cl`, in [1], the activation was -2.11% (inactive). Besides, in [2], the compound was classed as inactive.
For the compound `CCOC(=O)C(C)Oc1ccc(Oc2cnc3cc(Cl)ccc3n2)cc1` (centres undefined), in experiment [1], the activation is -3.91% (inactive).
`O=C(O)c1ccc(CO)o1`: in experiment [1], the activation is 0.258% (inactive). In [2], the result was inactive.
`c1ccc2c(c1)Cc1ccccc1-2`: the activation in experiment [1] is 0.0131% (inactive).
Take `CC(c1ccc(O)cc1)(c1ccc(O)cc1)c1ccc(O)cc1`: the activation in [1] was 12.5% (inactive); in experiment [3], -5.2% (inactive); in experiment [16], -9.57% (inactive); in experiment [17], 2.37% (inactive); in [13], -4% (inactive). Besides, the compound was called inactive in [2] and in experiment [14]. Moreover, the Potency entry in [4], in [9] and in experiment [11] was “inactive” each time. The activity change % (negative = inhibition) in [15] is -15% (inactive). Besides, the Potency in experiment [7] was 12.2 µM (active). Also, the max response in experiment [8] was -5.19% (inactive); in experiment [10], -3.26% (inactive); in experiment [18] it was -0.68% (inactive); in [19] it was -0.575% (inactive).
Consider `CCC(C)c1cc([N+](=O)[O-])cc([N+](=O)[O-])c1O` (centres undefined), for which the activation in experiment [1] is 4.38% (inactive); in experiment [3] it was -12.7% (inactive); in [17], -0.876% (inactive); in [13] it was 6.77% (inactive). Moreover, the Potency result in [12], in experiment [4] and in experiment [11] was “inactive” in each case. Also, the max response in experiment [5] was -3.63%; in experiment [8], -1.93% (inactive). Further, in [15], the activity change % (negative = inhibition) is -14.7% (inactive). Further, the Potency in [7] was 2.73 µM (active); in [16], 6.31 µM (active).
